The values that follow come from paper PMC9911399, “Two distinct binding modes provide the RNA-binding protein RbFox with extraordinary sequence specificity”.

Changes are numbered by the printed parent chain; changes in the protein carry UniProt numbers. Whole data set: some 16,000 sequences, median “ka relative to ugcaugu” near 0.096, cut for the highest 2% near 0.35. The sample as a whole holds a higher share of the highest values than the screen did.

T1: RBFOX1 RRM RbFoxmut (Fox-RRM*) (Homo sapiens, UniProt Q9NWB1 109-208, R118D;E147R;N151S;E152T)
T1 sequence: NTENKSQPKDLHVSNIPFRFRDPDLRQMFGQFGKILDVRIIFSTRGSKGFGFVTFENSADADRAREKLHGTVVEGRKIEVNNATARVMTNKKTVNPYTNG

B1: UAUACUA (DNA:RNA)
RNA: GGGAGACCGGAAUUCAGAUUGUCCUAUACUAUUAAAUCCCGUCGUAGCCACCA
DNA 1: CAATCTGAATTCCGGTCTCCC
DNA 2: TGGTGGCTACGACGGGATT
B2: CUUGGCU (DNA:RNA)
RNA: B1 RNA with U25C, A26U, A28G, C29G, U30C, A31U
DNA 1: CAATCTGAATTCCGGTCTCCC
DNA 2: TGGTGGCTACGACGGGATT
B3: AAGCCAC (DNA:RNA)
RNA: B1 RNA with U25A, U27G, A28C, U30A, A31C
DNA 1: CAATCTGAATTCCGGTCTCCC
DNA 2: TGGTGGCTACGACGGGATT
B4: CUGCCGC (DNA:RNA)
RNA: B1 RNA with U25C, A26U, U27G, A28C, U30G, A31C
DNA 1: CAATCTGAATTCCGGTCTCCC
DNA 2: TGGTGGCTACGACGGGATT
B5: UACUCGG (DNA:RNA)
RNA: B1 RNA with U27C, A28U, U30G, A31G
DNA 1: CAATCTGAATTCCGGTCTCCC
DNA 2: TGGTGGCTACGACGGGATT
B6: CAGGGUU (DNA:RNA)
RNA: B1 RNA with U25C, U27G, A28G, C29G, A31U
DNA 1: CAATCTGAATTCCGGTCTCCC
DNA 2: TGGTGGCTACGACGGGATT
B7: CCUACAU (DNA:RNA)
RNA: B1 RNA with U25C, A26C, U30A, A31U
DNA 1: CAATCTGAATTCCGGTCTCCC
DNA 2: TGGTGGCTACGACGGGATT
B8: UGUCUCG (DNA:RNA)
RNA: B1 RNA with A26G, A28C, C29U, U30C, A31G
DNA 1: CAATCTGAATTCCGGTCTCCC
DNA 2: TGGTGGCTACGACGGGATT
B9: UGAAGGC (DNA:RNA)
RNA: B1 RNA with A26G, U27A, C29G, U30G, A31C
DNA 1: CAATCTGAATTCCGGTCTCCC
DNA 2: TGGTGGCTACGACGGGATT
B10: AUUUCAU (DNA:RNA)
RNA: B1 RNA with U25A, A26U, A28U, U30A, A31U
DNA 1: CAATCTGAATTCCGGTCTCCC
DNA 2: TGGTGGCTACGACGGGATT
B11: CACACCG (DNA:RNA)
RNA: B1 RNA with U25C, U27C, U30C, A31G
DNA 1: CAATCTGAATTCCGGTCTCCC
DNA 2: TGGTGGCTACGACGGGATT
B12: UGGGUAU (DNA:RNA)
RNA: B1 RNA with A26G, U27G, A28G, C29U, U30A, A31U
DNA 1: CAATCTGAATTCCGGTCTCCC
DNA 2: TGGTGGCTACGACGGGATT
B13: GUUCCGU (DNA:RNA)
RNA: B1 RNA with U25G, A26U, A28C, U30G, A31U
DNA 1: CAATCTGAATTCCGGTCTCCC
DNA 2: TGGTGGCTACGACGGGATT
B14: AUAUCCC (DNA:RNA)
RNA: B1 RNA with U25A, A26U, U27A, A28U, U30C, A31C
DNA 1: CAATCTGAATTCCGGTCTCCC
DNA 2: TGGTGGCTACGACGGGATT
B15: UGAUACC (DNA:RNA)
RNA: B1 RNA with A26G, U27A, A28U, C29A, U30C, A31C
DNA 1: CAATCTGAATTCCGGTCTCCC
DNA 2: TGGTGGCTACGACGGGATT
B16: CCUAGCC (DNA:RNA)
RNA: B1 RNA with U25C, A26C, C29G, U30C, A31C
DNA 1: CAATCTGAATTCCGGTCTCCC
DNA 2: TGGTGGCTACGACGGGATT
B17: GGAAGUC (DNA:RNA)
RNA: B1 RNA with U25G, A26G, U27A, C29G, A31C
DNA 1: CAATCTGAATTCCGGTCTCCC
DNA 2: TGGTGGCTACGACGGGATT
B18: GUCCUUG (DNA:RNA)
RNA: B1 RNA with U25G, A26U, U27C, A28C, C29U, A31G
DNA 1: CAATCTGAATTCCGGTCTCCC
DNA 2: TGGTGGCTACGACGGGATT
B19: UUGUUCG (DNA:RNA)
RNA: B1 RNA with A26U, U27G, A28U, C29U, U30C, A31G
DNA 1: CAATCTGAATTCCGGTCTCCC
DNA 2: TGGTGGCTACGACGGGATT
B20: CGGUACG (DNA:RNA)
RNA: GGGAGACCGGAAUUCAGAUUGUCCCGGUACGUUAAAUCCCGUCGUAGCCACCA
DNA 1: CAATCTGAATTCCGGTCTCCC
DNA 2: TGGTGGCTACGACGGGATT
B21: UGGUACG (DNA:RNA)
RNA: B20 RNA with C25U
DNA 1: CAATCTGAATTCCGGTCTCCC
DNA 2: TGGTGGCTACGACGGGATT
B22: UUGUCCG (DNA:RNA)
RNA: B20 RNA with C25U, G26U, A29C
DNA 1: CAATCTGAATTCCGGTCTCCC
DNA 2: TGGTGGCTACGACGGGATT
B23: UGGUACC (DNA:RNA)
RNA: B20 RNA with C25U, G31C
DNA 1: CAATCTGAATTCCGGTCTCCC
DNA 2: TGGTGGCTACGACGGGATT
B24: GUAACCG (DNA:RNA)
RNA: B20 RNA with C25G, G26U, G27A, U28A, A29C
DNA 1: CAATCTGAATTCCGGTCTCCC
DNA 2: TGGTGGCTACGACGGGATT
B25: UGAUCUC (DNA:RNA)
RNA: B1 RNA with A26G, U27A, A28U, A31C
DNA 1: CAATCTGAATTCCGGTCTCCC
DNA 2: TGGTGGCTACGACGGGATT
B26: UGCUGAG (DNA:RNA)
RNA: B20 RNA with C25U, G27C, A29G, C30A
DNA 1: CAATCTGAATTCCGGTCTCCC
DNA 2: TGGTGGCTACGACGGGATT
B27: CGAAUUG (DNA:RNA)
RNA: B20 RNA with G27A, U28A, A29U, C30U
DNA 1: CAATCTGAATTCCGGTCTCCC
DNA 2: TGGTGGCTACGACGGGATT
B28: CCGAAUG (DNA:RNA)
RNA: B20 RNA with G26C, U28A, C30U
DNA 1: CAATCTGAATTCCGGTCTCCC
DNA 2: TGGTGGCTACGACGGGATT
B29: CGAAUGU (DNA:RNA)
RNA: B20 RNA with G27A, U28A, A29U, C30G, G31U
DNA 1: CAATCTGAATTCCGGTCTCCC
DNA 2: TGGTGGCTACGACGGGATT
B30: CGAAAUG (DNA:RNA)
RNA: B20 RNA with G27A, U28A, C30U
DNA 1: CAATCTGAATTCCGGTCTCCC
DNA 2: TGGTGGCTACGACGGGATT
B31: GAAAUGU (DNA:RNA)
RNA: B1 RNA with U25G, U27A, C29U, U30G, A31U
DNA 1: CAATCTGAATTCCGGTCTCCC
DNA 2: TGGTGGCTACGACGGGATT
B32: CCCCGAA (DNA:RNA)
RNA: B20 RNA with G26C, G27C, U28C, A29G, C30A, G31A
DNA 1: CAATCTGAATTCCGGTCTCCC
DNA 2: TGGTGGCTACGACGGGATT
B33: GAAUGUU (DNA:RNA)
RNA: B1 RNA with U25G, U27A, A28U, C29G, A31U
DNA 1: CAATCTGAATTCCGGTCTCCC
DNA 2: TGGTGGCTACGACGGGATT
B34: GUAAUGU (DNA:RNA)
RNA: B1 RNA with U25G, A26U, U27A, C29U, U30G, A31U
DNA 1: CAATCTGAATTCCGGTCTCCC
DNA 2: TGGTGGCTACGACGGGATT
B35: CGUCGUU (DNA:RNA)
RNA: B20 RNA with G27U, U28C, A29G, C30U, G31U
DNA 1: CAATCTGAATTCCGGTCTCCC
DNA 2: TGGTGGCTACGACGGGATT
B36: GGAAUGU (DNA:RNA)
RNA: B20 RNA with C25G, G27A, U28A, A29U, C30G, G31U
DNA 1: CAATCTGAATTCCGGTCTCCC
DNA 2: TGGTGGCTACGACGGGATT
B37: CGAUUGU (DNA:RNA)
RNA: B20 RNA with G27A, A29U, C30G, G31U
DNA 1: CAATCTGAATTCCGGTCTCCC
DNA 2: TGGTGGCTACGACGGGATT
B38: GAUGUUU (DNA:RNA)
RNA: B1 RNA with U25G, A28G, C29U, A31U
DNA 1: CAATCTGAATTCCGGTCTCCC
DNA 2: TGGTGGCTACGACGGGATT

This test concerns the target T1, RBFOX1 RRM RbFoxmut (Fox-RRM*). Description: EMSA; HiTS-Eq, 1 nM pool, 10 min; buffer printed only for the single-RNA assays: 10 mM Tris pH 7.5, 150 mM NaCl, 3.4 mM EDTA, 0.001% NP-40, 30 C. Conditions: tags: His6 N-terminal (pET28a); label: 5' 32P. The method in brief:
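Relative association constants, normalised to the cognate motif, were derived by comparing read counts of each RNA species with those of the control reaction. The RNA sequenced was the free fraction, separated by 8% native PAGE after a 10 min equilibration in 50 µL of 1 nM 5′-radiolabelled RNA (7 randomized nucleotides) with increasing concentrations of purified wild-type or mutant RbFox RRM.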
(In general: A gel shift assay detects complexes by their altered migration in electrophoresis.)
As for B1, the binding signal is 0.0619 KA relative to UGCAUGU.

For the molecule B2, the binding signal is 0.102 KA relative to UGCAUGU.

Take B3: the binding signal is 0.0884 KA relative to UGCAUGU.

Take B4: the binding signal is 0.116 KA relative to UGCAUGU.

In the case of B5, the binding signal is 0.0779 KA relative to UGCAUGU.

With B6, the binding signal is 0.106 KA relative to UGCAUGU.

As to B7, the binding signal is 0.0881 KA relative to UGCAUGU.

Consider B8, for which the binding signal was 0.32 KA relative to UGCAUGU.

On to B9, for which the binding signal was 0.0677 KA relative to UGCAUGU.

For B10, the binding signal is 0.12 KA relative to UGCAUGU.

Regarding B11, the binding signal was 0.12 KA relative to UGCAUGU.

Regarding B12, the binding signal was 0.172 KA relative to UGCAUGU.

As to B13, the binding signal was 0.127 KA relative to UGCAUGU.

For B14, the binding signal is 0.0954 KA relative to UGCAUGU.

For the molecule B15, the binding signal was 0.103 KA relative to UGCAUGU.

Consider B16, for which the binding signal is 0.149 KA relative to UGCAUGU.

Turning to B17, the binding signal was 0.111 KA relative to UGCAUGU.

As to B18, the binding signal is 0.116 KA relative to UGCAUGU.

Take B19: the binding signal was 0.463 KA relative to UGCAUGU.

Regarding B20, the binding signal was 0.24 KA relative to UGCAUGU.

With B21, the binding signal was 0.367 KA relative to UGCAUGU.

On to B22, for which the binding signal was 0.188 KA relative to UGCAUGU.

Take B23: the binding signal is 0.133 KA relative to UGCAUGU.

For B24, the binding signal is 0.114 KA relative to UGCAUGU.

For B25, the binding signal is 0.0775 KA relative to UGCAUGU.

As to B26, the binding signal is 0.102 KA relative to UGCAUGU.

For B27, the binding signal was 0.141 KA relative to UGCAUGU.

On to B28, for which the binding signal was 1.39 KA relative to UGCAUGU.

For the molecule B29, the binding signal was 1.07 KA relative to UGCAUGU.

B30: the binding signal was 0.101 KA relative to UGCAUGU.

For B31, the binding signal was 0.0843 KA relative to UGCAUGU.

For B32, the binding signal is 0.136 KA relative to UGCAUGU.

For B33, the binding signal was 0.884 KA relative to UGCAUGU.

Regarding B34, the binding signal was 0.154 KA relative to UGCAUGU.

Take B35: the binding signal was 0.108 KA relative to UGCAUGU.

Consider B36, for which the binding signal is 0.959 KA relative to UGCAUGU.

In the case of B37, the binding signal is 0.206 KA relative to UGCAUGU.

On to B38, for which the binding signal is 0.125 KA relative to UGCAUGU.
